# High-throughput results as filed in PubChem.
# VCAM1 pot = potentiators of TNFa-induced VCAM1 expression, primary screen, imaging, HUVEC, TNFa stimulus, immunofluorescence; actives 0.19% (n = 93,000); AID 808, 2007; activation, % at 2 µM; HUVEC TNFa-stimulated VCAM-1 immunofluorescence, high-content imaging; scaled per plate to unstimulated/TNFa-only wells;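 active means activation above the screen mean plus 3 SD, with well images confirming the hit on visual review, cut at about 28% in these data, passing the limit was not always enough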;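 further: signal is the number of cytoplasmic VCAM-1 stained grains per positive cell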
# VCAM1 pot confirm = potentiators of TNFa-induced VCAM1 expression, confirmation, imaging, HUVEC, triplicate retest; activation, % at 2 µM; HUVEC TNFa-stimulated VCAM-1 immunofluorescence imaging; shares compounds with VCAM1 pot; 230 tested, under 10 active;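 active means activation above 30% in triplicate retests at 2 µM, then confirmed by visual review of the well images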;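 further: scaled per plate between unstimulated and TNFa-stimulated DMSO control wells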
# Starred values were filed as active, the others as inactive; ? = inconclusive. Shown is part of a subset that was picked to be rich in hits.
SMILES,VCAM1 pot,others
CCOC(=O)c1cc(NC(=O)c2c(C)noc2C)cc(C(=O)OCC)c1,1,
COc1ccc(CCC(=O)Nc2ccc3c(c2)OCCO3)cc1,-3,
COc1ccc(Cc2nn3c(-c4ccccc4Br)nnc3s2)cc1,7,
CC(C)(CO)NC(=O)CCCOc1ccc(Cl)cc1Cl,-93,
COC(=O)C1=C(O)C(C(=O)OC)C(c2ccc(C)cc2)C(C#N)(C#N)C1c1ccc(C)cc1 (stereo not drawn),-8,
CCN(Cc1ccccc1)C(=O)Cn1c(=O)n(CC(=O)NCc2ccco2)c(=O)c2sccc21,-9,
COC(=O)c1cnn(C(=O)c2cc(OC)ccc2Br)c1N,1,
COc1ccc(C(=O)c2ccc(N3CCN(C4CC(=O)NC4=O)CC3)cc2)cc1F (stereo not drawn),-7,
COc1ccc(Cl)cc1Nc1nc(N)nc(C(F)(F)F)n1,8,
CC(=O)Nc1cc(C(=O)N2CCN(C)CC2)ccc1Sc1ccc(C)cc1,-8,
CCN1CCCC1CNC(=O)Cn1cnc2sc(C)c(S(=O)(=O)N3CCC(C)CC3)c2c1=O (stereo not drawn),48*,VCAM1 pot confirm=-2
CCN(c1ccccc1)S(=O)(=O)c1ccc(F)cc1C,12,
Cc1nc2ccccc2n1CC(O)COCC1CC=CCC1 (stereo not drawn),?,VCAM1 pot confirm=-13
CCCCN(C)C(=O)C1CCC(=O)N(c2cc(OC)c(OC)c(OC)c2)C1c1ccc(OC)cc1 (stereo not drawn),-1,
Cn1c(CCNC(=O)c2ccco2)nc2cc(NC(=O)NC3CCCCC3)ccc21,4,
CC(C(=O)Nc1ccccc1-c1ccccc1)N1CCCCC1 (stereo not drawn),3,
NC(=O)C1CCN(C(=O)CSc2nc3ccccc3o2)CC1,3,
CC(C)NC(=O)c1ccccc1NC(=O)CCc1ccccc1,3,
CCOC(=O)Cc1nnc(NC(=O)CSc2nnc3c4ccccc4n(C)c3n2)s1,-8,
COc1ccc(-n2cnnc2SCCC#N)cc1,?,VCAM1 pot confirm=-8
Cc1onc(-c2ccccc2Cl)c1C(=O)Nc1sc2c(c1C(N)=O)CCC(C)C2 (stereo not drawn),6,
O=C(Cn1c(=O)oc2ccccc21)NCc1ccco1,-5,
Cc1cc2ncn(-c3ncnc4scc(-c5ccccc5)c34)c2cc1C,8,
COc1ccc(-c2nc(C#N)c(NCCCN(C)C)o2)cc1OC,-97,
COc1ccc(NC(=O)c2ccc(CN3CCN(c4ccccc4)CC3)cc2)cc1OC,?,VCAM1 pot confirm=-7
SMILES,VCAM1 pot,others
CC(C)(C)C(=O)/C(=C\c1cccc([N+](=O)[O-])c1)n1cncn1,-90,
CCOC(=O)c1cnc2nc(COc3ccccc3)[nH]n2c1=O,-6,
CC(=O)c1c(C(C)=O)c(C)n(-c2nc(-c3ccccc3)c(C)s2)c1C,-12,
CCNC(=O)/N=C1/NC(=O)C(C(C)C)O1 (stereo not drawn),-9,
CCOC(=O)c1c(-c2ccc(Cl)cc2)cn2ccccc12,-4,
CC1(CC(=O)O)C(=O)N=C2C=CC=CN21 (stereo not drawn),8,
c1ccc(C2=Nn3c(nnc3-c3cccnc3)SC2)cc1,9,
COc1cccc(OC)c1NC(=O)CN1CCC(NC(=O)c2cccc(F)c2)CC1,-100,
CCc1nc(SCC(=O)c2cccs2)c2oc3ccccc3c2n1,28*,VCAM1 pot confirm=-14
c1ccc(-c2nnc(CSc3nncs3)o2)cc1,-93,
Cc1cc(C)c(S(=O)(=O)N(C2=NCCS2)S(=O)(=O)c2c(C)cc(C)cc2C)c(C)c1,11,
Cc1ccc(-n2nnc3c(SCC(=O)N4CCN(c5ccccc5)CC4)ncnc32)cc1,-92,
Cc1nonc1NCn1nnc2ccccc21,0,
CC(C)(C)C1CCC2(CC1)C(Nc1cccc(C(F)(F)F)c1)=NC(=S)N2CC#N (stereo not drawn),?,VCAM1 pot confirm=-10
CC(C)(C)C(=O)N1CCN(c2c(Cl)cccc2[N+](=O)[O-])CC1,3,
CC(C)CNC(=S)NNC(=O)c1ccco1,-38,
O=C(Nc1ccc2c(c1)CCC2)c1cnccn1,6,
N#C/C(=C\c1ccccc1Cl)C(=O)NC(=O)Oc1ccccc1,-5,
COc1ccc(NC(=O)/C(Cl)=C(/Cl)S(=O)(=O)Cc2ccc(C)cc2)cn1,-51,
COc1ccc(S(=O)(=O)N(C)CC(=O)NCc2cccnc2)cc1Cl,-1,
CC1CC(C)CN(c2nc3c(c(=O)n(C)c(=O)n3C)n2C)C1 (stereo not drawn),-1,
O=C(Nc1ccc(N2CCCC2)c(Cl)c1)c1cccnc1,4,
O=C(CNC(=O)c1cccs1)NC1=NCCS1,-7,
Cc1ccc(S(=O)(=O)NCCCNC(=O)c2ccccc2)cc1,2,
CCCCS(=O)CC(O)COCC (stereo not drawn),-25,
SMILES,VCAM1 pot,others
COc1ccc(C(=O)N2CCN(S(=O)(=O)c3ccccc3)CC2)c(OC)c1,-8,
O=c1[nH]c(NCc2ccco2)nnc1Cc1ccccc1Cl,-8,
CCOC(=O)C(NC(C)=O)(Nc1ccc(S(=O)(=O)Nc2ccncn2)cc1)C(F)(F)F (stereo not drawn),0,
CCc1c(C)sc(NC(=O)CC#N)c1C#N,-17,
Cc1ccc(OCC(=O)Nc2ccc([N+](=O)[O-])cn2)cc1C,1,
COc1ccc(-c2c[n+]3c4n2CCCCC4=C(c2ccccc2)C3)cc1,0,
O=C1Nc2ccc(F)cc2C12SCCS2,-2,
CC1=CC(C)(C)N2C(=O)C3(C(C#N)=C(N)Oc4cc(C)oc(=O)c43)c3cccc1c32 (stereo not drawn),14,
CCOC(=O)N1CCN(C(=O)C2CCC(CNS(=O)(=O)c3ccccc3)CC2)CC1 (stereo not drawn),-10,
Cc1cc(S(=O)(=O)N(Cc2ccc(F)cc2)CC2CCCO2)ccc1-n1cnnn1 (stereo not drawn),-9,
CC1CN(S(=O)(=O)c2ccc(Cl)c(C(F)(F)F)c2)CC(C)O1 (stereo not drawn),22,
COC(=O)C1=C(C(=O)OC)SC(=C2C(=S)C(C)(C)N(C(=O)CC(C)C)c3ccccc32)S1,-8,
CC(C)(C)OC(=O)N1CC(O)CC1C(=O)OCC(=O)c1ccccc1 (stereo not drawn),21,
CC(=N\Nc1ccc(Cl)cc1)/C(=N/O)C(=O)Nc1ccccc1,25,
Fc1ccccc1/C=C1\CCCC2=C1Nc1nnnn1C2c1ccccc1F (stereo not drawn),-5,
Cc1ccc(S(=O)(=O)CCc2nc3ccccc3s2)cc1C,8,
COc1ccc(NS(=O)(=O)c2ccc(C)c(C(=O)O)c2)cc1,-7,
CNc1nc(OCCNC(=O)Nc2ccccc2)nc(N2CCOCC2)n1,0,
CCOC(=O)CSc1nc(-c2ccccc2)nc2c1oc1ccccc12,-4,
O=C(CN(C(=O)Cn1nnc(-c2cccs2)n1)c1ccc2c(c1)OCCO2)NC1CCCCC1,56*,VCAM1 pot confirm=-18
COc1cccc(CNC(=O)c2ccc(S(=O)(=O)N3CCCC3)cc2)c1,80*,VCAM1 pot confirm=-17
C1=C(CCNCC2CC2)CCCC1,0,
CCOc1ccc(Oc2ccc(-c3nnc(-c4ccccc4)o3)cc2[N+](=O)[O-])cc1,-3,
CC(C)(C)n1ncc(Oc2ccc(Oc3cnn(C(C)(C)C)c(=O)c3Cl)cc2)c(Cl)c1=O,2,
COc1ccc(C2/C(=C(\O)c3cccc(OC)c3)C(=O)C(=O)N2c2ccccn2)cc1 (stereo not drawn),3,
